We go through 86 sequences from the supplement of paper PMC3334620.

The full ranking holds about 33,000 sequences; the median of “E-score (-0.5 to 0.5)” is about -0.016, and the highest 2% start at about 0.32. This is one part of a sample in which the highest values are shown more often than they occur.

The test has as its target T1, Stp1 (UniProt B3LFK1).
T1 sequence: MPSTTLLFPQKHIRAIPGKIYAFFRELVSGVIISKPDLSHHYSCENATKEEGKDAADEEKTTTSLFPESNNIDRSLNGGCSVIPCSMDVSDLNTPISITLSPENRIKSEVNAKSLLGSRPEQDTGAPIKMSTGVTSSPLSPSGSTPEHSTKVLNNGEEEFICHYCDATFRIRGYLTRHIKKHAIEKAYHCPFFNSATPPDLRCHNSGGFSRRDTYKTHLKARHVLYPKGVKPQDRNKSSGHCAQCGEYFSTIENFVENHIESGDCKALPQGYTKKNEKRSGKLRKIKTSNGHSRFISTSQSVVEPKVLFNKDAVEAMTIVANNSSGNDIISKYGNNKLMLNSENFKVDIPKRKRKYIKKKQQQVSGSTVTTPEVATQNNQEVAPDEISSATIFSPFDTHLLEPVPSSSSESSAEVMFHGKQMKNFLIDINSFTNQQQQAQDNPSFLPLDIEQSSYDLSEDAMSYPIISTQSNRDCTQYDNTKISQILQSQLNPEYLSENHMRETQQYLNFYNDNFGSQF
Briefly: PBM E-score (8-mer binding enrichment) (E-score (-0.5 to 0.5)); higher = stronger / more preferred TF binding. Particulars: protein concentration: 200 nM; construct: GST-full length. Put shortly: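 Using PURExpress in vitro transcription/translation, GST-tagged yeast transcription factors were made in full-length or DNA-binding-domain form. These were applied at about 100-200 nM to double-stranded universal all-10-mer Agilent arrays, and bound protein was detected with fluorescent anti-GST. Scans were normalised with masliner before the Universal PBM Analysis Suite assigned E-scores to ungapped eight-base words pooled with their reverse complements.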
ATGCTATC: the “PBM E-score” value was -0.218. Take CCGGCTCC: the “PBM E-score” value was determined as -0.129. Take CGTGGCAG: the “PBM E-score” value is 0.239. On to ATACTCAG, for which the “PBM E-score” value was 0.06. The result for GGGCAATA reads 0.0993; that for ACGGCTTA, 0.375; that for ATCACGGA, -0.0235. The result for AAAACGCC reads 0.386. As to AAACTCGG, the “PBM E-score” value worked out at -0.0615. As to AAAAGGCG, the “PBM E-score” value was found to be 0.34.

Take CAGAGCCC: the “PBM E-score” value was -0.0943.

As to ACGACCGT, the “PBM E-score” value is -0.11.

With CGCCGTAA, the “PBM E-score” value came to 0.418. The result for CCGCCCCG reads 0.273; that for ACCGCATA, 0.0344. On to GAGGCACC, for which the “PBM E-score” value is 0.239.

For CCGAGGCA, the “PBM E-score” value was 0.179.

Regarding CCGTTCCA, the “PBM E-score” value is 0.243. In the case of CGGACCGA, the “PBM E-score” value came out at 0.0676. In the case of CAACACGA, the “PBM E-score” value was 0.0474. On to GTCGGCAA, for which the “PBM E-score” value is 0.0611.

On to CAAGACGG, for which the “PBM E-score” value is -0.0357. As for ACCCGTGG, the “PBM E-score” value was -0.0825.

On to AAGGAGCC, for which the “PBM E-score” value is -0.0111.

Regarding AGGGCTAT, the “PBM E-score” value was -0.325. For AAAAAGTG, the “PBM E-score” value was 0.204.

For AATAAATA, the “PBM E-score” value stood at 0.35. For GACGCGGC the value was 0.466; for GACTACGC, -0.174; for GCCTACAC, -0.0439. The result for ACGGGTTG reads -0.0319; that for CGAGGGAC, -0.245.

In the case of GCCGCGCA, the “PBM E-score” value worked out at 0.476. For AAGCGGCT the value was 0.354; for ACGGGTGC, 0.105; for CGGCGTTC, 0.391.

With GTCGCGGA, the “PBM E-score” value was found to be -0.0678.

As for CAATACGC, the “PBM E-score” value came out at 0.175.

For the sequence CCACACGA, the “PBM E-score” value was -0.105.

With GCCGCAGC, the “PBM E-score” value turned out to be 0.394. Regarding AACGCCAC, the “PBM E-score” value was 0.245. The result for AGAGCTTG reads -0.106. As for GAGATATC, the “PBM E-score” value is 0.0576. ATGACCAA: the “PBM E-score” value was determined as -0.0118. For AGTATATA the value was 0.363; for GAGATAGA, -0.0115; for AAGACCGA, -0.107. As to GCCATGCC, the “PBM E-score” value came to 0.324. CAGTGCCG: the “PBM E-score” value was determined as 0.453. For CGCGGCCG the value was 0.321; for CGGTTATC, -0.0601. Consider GGCGGCCC, for which the “PBM E-score” value is 0.0299. With AAACTGGT, the “PBM E-score” value stood at -0.0925. Consider TGTGCAAA, for which the “PBM E-score” value is -0.111. Consider GCATGAGA, for which the “PBM E-score” value is 0.151. For ACGTGCCT, the “PBM E-score” value was determined as 0.278.

Consider ATGGCACA, for which the “PBM E-score” value is 0.229. The result for CAGCGGGA reads -0.174. Turning to GGCAAGAA, the “PBM E-score” value is 0.22. For ATCAGGTC, the “PBM E-score” value is -0.114. As to CGGAAACA, the “PBM E-score” value is -0.0866.

In the case of GCATTGGC, the “PBM E-score” value turned out to be -0.0163. For ACTGCGCT, the “PBM E-score” value was -0.19. In the case of TTGAACAA, the “PBM E-score” value was found to be 0.0506. CAAGCGCG: the “PBM E-score” value was determined as 0.124.

Regarding CGCGGCTC, the “PBM E-score” value was found to be 0.464. Take ACCACTAT: the “PBM E-score” value is -0.127.

On to CGGCAGCA, for which the “PBM E-score” value came out at 0.333.

Turning to AGCACCAC, the “PBM E-score” value was -0.134.

Turning to AAGCAGGC, the “PBM E-score” value is -0.277. AACGGCTG: the “PBM E-score” value is 0.0994. Take ACAACTAT: the “PBM E-score” value is 0.0651.

As to ACCCGTAG, the “PBM E-score” value was -0.36. Consider CACGCCGG, for which the “PBM E-score” value came out at -0.0191.

Take CAGCTACG: the “PBM E-score” value was -0.14. For ACCCGTGC the value was 0.237; for AACACCCG, 0.151.

Turning to ACTCCGCG, the “PBM E-score” value was 0.068. In the case of CGGCGGTA, the “PBM E-score” value amounted to 0.335.

For the sequence AAGACGAA, the “PBM E-score” value is 0.0123.

As to CCGGCGCA, the “PBM E-score” value was 0.121. Take AGGGCGCG: the “PBM E-score” value was determined as 0.369. Take AGTGCAGG: the “PBM E-score” value was -0.0709.

On to GGCCGTAA, for which the “PBM E-score” value was determined as 0.192.

For AAGTTAGG, the “PBM E-score” value was 0.0337. CGTCTTAG: the “PBM E-score” value is 0.0086.
